Only a selection was taken, and the strongest signals are over-represented in it overall.
What was measured:
Assay in all cases: glycan array binding signal (z-score within array); higher = stronger binding
Conditions in all cases: glycan notation: IUPAC condensed, linker removed
[1] = system: Gal(b1-4)GlcNAc(b1-2)Man(a1-6)Man(b1-4)GlcNAc(b1-4)GlcNAc
How it was run: (§1)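 From the Consortium for Functional Glycomics database, 3228 arrays were curated, keeping only those whose protein sequence was available. Binding is given as a within-array Z-score averaged across arrays sharing a protein sequence and across linkers. Negative Z-scores can be read as non-binding.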

[2] = system: Gal(b1-4)GlcNAc(b1-2)[Gal(b1-4)GlcNAc(b1-4)]Man(a1-3)[GlcNAc(b1-4)][Gal(b1-4)GlcNAc(b1-2)Man(a1-6)]Man(b1-4)GlcNAc(b1-4)GlcNAc
How it was run: as §1

[3] = system: Gal(b1-4)GlcNAc(b1-2)Man(a1-3)[Gal(b1-4)GlcNAc(b1-2)][GlcNAc(b1-4)]Man(b1-4)GlcNAc(b1-4)GlcNAc
How it was run: as §1

[4] = system: Gal(b1-4)GlcNAc(b1-2)[Gal(b1-4)GlcNAc(b1-4)]Man(a1-3)[Gal(b1-4)GlcNAc(b1-2)[Gal(b1-4)GlcNAc(b1-6)]Man(a1-6)]Man(b1-4)GlcNAc(b1-4)GlcNAc
How it was run: as §1

[5] = system: Gal(b1-4)GlcNAc(b1-3)Gal(b1-4)GlcNAc(b1-2)Man(a1-3)[Gal(b1-4)GlcNAc(b1-3)Gal(b1-4)GlcNAc(b1-2)Man(a1-6)]Man(b1-4)GlcNAc(b1-4)GlcNAc
How it was run: as §1

[6] = system: Gal(b1-4)GlcNAc(b1-3)Gal(b1-4)GlcNAc(b1-3)Gal(b1-4)GlcNAc(b1-2)Man(a1-3)[Gal(b1-4)GlcNAc(b1-3)Gal(b1-4)GlcNAc(b1-3)Gal(b1-4)GlcNAc(b1-2)Man(a1-6)]Man(b1-4)GlcNAc(b1-4)[Fuc(a1-6)]GlcNAc
How it was run: as §1

[7] = system: Gal(b1-4)GlcNAc(b1-3)Gal(b1-4)GlcNAc(b1-3)Gal(b1-4)GlcNAc(b1-2)[Gal(b1-4)GlcNAc(b1-3)Gal(b1-4)GlcNAc(b1-3)Gal(b1-4)GlcNAc(b1-6)]Man(a1-6)[Gal(b1-4)GlcNAc(b1-3)Gal(b1-4)GlcNAc(b1-3)Gal(b1-4)GlcNAc(b1-2)Man(a1-3)]Man(b1-4)GlcNAc(b1-4)[Fuc(a1-6)]GlcNAc
How it was run: as §1

[8] = system: Gal(b1-4)GlcNAc(b1-2)[Gal(b1-4)GlcNAc(b1-6)]Man(a1-6)[GlcNAc(b1-4)][Gal(b1-4)GlcNAc(b1-2)Man(a1-3)]Man(b1-4)GlcNAc(b1-4)GlcNAc
How it was run: as §1

[9] = system: Gal(b1-4)GlcNAc(b1-3)Gal(b1-4)GlcNAc(b1-2)[Gal(b1-4)GlcNAc(b1-3)Gal(b1-4)GlcNAc(b1-6)]Man(a1-6)[Gal(b1-4)GlcNAc(b1-3)Gal(b1-4)GlcNAc(b1-2)Man(a1-3)]Man(b1-4)GlcNAc(b1-4)[Fuc(a1-6)]GlcNAc
How it was run: as §1

[10] = system: Gal(b1-4)GlcNAc(b1-3)Gal(b1-4)GlcNAc(b1-3)Gal(b1-4)GlcNAc(b1-2)Man(a1-3)[Gal(b1-4)GlcNAc(b1-3)Gal(b1-4)GlcNAc(b1-3)Gal(b1-4)GlcNAc(b1-2)Man(a1-6)]Man(b1-4)GlcNAc(b1-4)GlcNAc
How it was run: as §1

Sequence of CHI3L1 (Homo sapiens), P36222 (P36222 whole entry): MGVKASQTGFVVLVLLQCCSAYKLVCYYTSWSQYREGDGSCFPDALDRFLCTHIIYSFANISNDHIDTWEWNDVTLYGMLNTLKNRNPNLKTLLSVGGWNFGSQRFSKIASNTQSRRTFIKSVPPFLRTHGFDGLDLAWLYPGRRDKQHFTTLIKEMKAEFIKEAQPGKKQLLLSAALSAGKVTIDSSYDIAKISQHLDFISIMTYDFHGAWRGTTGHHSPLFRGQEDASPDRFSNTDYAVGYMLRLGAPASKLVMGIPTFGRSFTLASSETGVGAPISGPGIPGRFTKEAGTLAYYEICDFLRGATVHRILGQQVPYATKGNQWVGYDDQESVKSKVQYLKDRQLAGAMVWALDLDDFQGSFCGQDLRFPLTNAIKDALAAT
Sequence of PILRb (Mus musculus), Q2YSF2 (Q2YSF2 entry or part of it): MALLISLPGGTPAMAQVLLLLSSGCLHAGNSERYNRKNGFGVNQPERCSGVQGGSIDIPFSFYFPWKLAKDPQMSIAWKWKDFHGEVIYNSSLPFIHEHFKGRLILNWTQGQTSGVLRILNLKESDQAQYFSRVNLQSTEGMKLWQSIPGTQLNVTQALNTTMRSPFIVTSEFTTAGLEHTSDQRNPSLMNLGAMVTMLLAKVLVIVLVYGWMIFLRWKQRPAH
Sequence of Avaren (Actinomycete K97) (chain, as listed by the source): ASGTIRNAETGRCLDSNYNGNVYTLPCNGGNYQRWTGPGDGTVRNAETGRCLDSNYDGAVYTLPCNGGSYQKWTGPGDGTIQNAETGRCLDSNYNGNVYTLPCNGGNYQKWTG
Sequence of PILRa (Mus musculus), Q2YSF3 (Q2YSF3 entry or part of it): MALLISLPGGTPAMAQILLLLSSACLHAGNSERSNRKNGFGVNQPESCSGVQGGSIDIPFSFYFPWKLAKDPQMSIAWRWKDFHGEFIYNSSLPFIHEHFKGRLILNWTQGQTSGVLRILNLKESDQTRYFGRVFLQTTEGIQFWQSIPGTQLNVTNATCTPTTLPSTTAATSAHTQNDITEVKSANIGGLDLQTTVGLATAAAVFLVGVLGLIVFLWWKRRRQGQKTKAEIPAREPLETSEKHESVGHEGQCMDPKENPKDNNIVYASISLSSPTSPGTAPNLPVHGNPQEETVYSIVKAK

CHI3L1 (Homo sapiens), P36222
glycan array binding signal (z-score) [1]: -0.062 | glycan array binding signal (z-score) [2]: -0.131

PILRb (Mus musculus), Q2YSF2
glycan array binding signal (z-score) [3]: -0.5

Siglec-8 (Homo sapiens), Q9NYZ4
glycan array binding signal (z-score) [3]: -0.068 | glycan array binding signal (z-score) [4]: -0.067 | glycan array binding signal (z-score) ([2]; mutation: R125K): -0.113 | glycan array binding signal (z-score) [5]: 0.515 | glycan array binding signal (z-score) ([5]; mutation: R125K): 2.56 | glycan array binding signal (z-score) [6]: 0.69 | glycan array binding signal (z-score) ([7]; mutation: R125K): 0.13

PILRa (Mus musculus), Q2YSF3
glycan array binding signal (z-score) [8]: -0.088

MpAFP RI GFP (Marinomonas primoryensis)
glycan array binding signal (z-score) [5]: 2.61 | glycan array binding signal (z-score) [9]: 5.48 | glycan array binding signal (z-score) [7]: 3.87

Avaren (Actinomycete K97)
glycan array binding signal (z-score) [10]: -0.051
